# TMEM16A inh – inhibitors of mouse TMEM16A calcium-activated chloride channel; Q8BHY3; AID 588511; normalized B-score (activity score, 25-100; higher = stronger inhibition) at 10 µM; HEK293 TMEM16A/YFP iodide influx fluorescence, ionomycin; 310,000 tested, 1.2% active;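 active = ratio plate-corrected score three or more library SD toward inhibition, starting fluorescence score within five deviations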;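 also: score derived from kinetic fluorescence span divided by baseline fluorescence per well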
# MEKK2 WT-MEK5 – raises or lowers MEK5 binding to wildtype human MEKK2 PB1 domain | binding response (% of control), % at 10 µM | Q9Y2U5 | 290,000 tested, 1.1% active | bead flow cytometry, Alexa488-MEK5 binding to MEKK2 WT; actives lie on both sides; in the data active = binding response below about 67% or above about 130%
# MEKK2 mut-MEK5 – signal of MEK5 binding to mutant human MEKK2 PB1 domain; bead flow cytometry, Alexa488-MEK5 binding to MEKK2 mutant; percent response, % at 10 µM; 290,000 tested, 0.35% active; AID 1530; in the data active = percent response above about 24%, passing the limit was not always enough
# MEKK3 PB1 HTS – raises or lowers MEK5 binding to the human MEKK3 PB1 domain; bead-based flow cytometry, Alexa488-MEK5 binding to MEKK3; actives lie on both sides; 0 = blocked by unlabeled MEK5, 100 = vehicle; binding response (% of control), % at 10 µM; 290,000 tested, 1.4% active;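 active = binding response more than 3 SD above or below the average of its plate-row segment, actives on both sides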;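 also: Alexa488 bead fluorescence after subtracting the streptavidin-only scavenger bead signal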
# Target sequence (Q99759 whole entry, looked up, the tested form may be a part): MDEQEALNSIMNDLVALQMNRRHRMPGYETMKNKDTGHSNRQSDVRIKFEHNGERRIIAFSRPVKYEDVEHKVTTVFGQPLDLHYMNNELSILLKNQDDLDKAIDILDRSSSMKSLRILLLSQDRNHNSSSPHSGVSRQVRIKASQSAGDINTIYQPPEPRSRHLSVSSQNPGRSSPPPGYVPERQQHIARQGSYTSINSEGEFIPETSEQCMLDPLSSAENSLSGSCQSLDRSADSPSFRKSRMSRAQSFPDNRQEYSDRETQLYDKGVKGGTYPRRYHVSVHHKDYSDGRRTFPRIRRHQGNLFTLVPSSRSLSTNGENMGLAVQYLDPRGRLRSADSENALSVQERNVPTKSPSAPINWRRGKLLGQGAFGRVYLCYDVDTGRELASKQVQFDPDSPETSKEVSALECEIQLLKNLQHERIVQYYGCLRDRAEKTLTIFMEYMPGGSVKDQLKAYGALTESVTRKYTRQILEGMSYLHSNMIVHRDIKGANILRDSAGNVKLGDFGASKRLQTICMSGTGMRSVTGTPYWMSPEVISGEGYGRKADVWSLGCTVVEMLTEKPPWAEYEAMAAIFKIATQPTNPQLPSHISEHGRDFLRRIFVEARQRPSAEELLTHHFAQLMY
# NTR1 ag – activates human neurotensin receptor 1. P30989. NTR1-U2OS beta-arrestin-GFP spot imaging, agonist mode. activation, % at 20 µM. 330,000 tested, 0.17% active. AID 493036;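 active = activation at or above 40% of the spot to cytoplasm intensity ratio, with at least 20 cells analyzed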
# ANO1 activ – activators or potentiators of mouse TMEM16A chloride channel | AID 623877 | HEK293 TMEM16A/YFP-H148Q/I152L, iodide quench fluorescence; stronger effect = lower value | B-score at 10 µM | 340,000 tested, 0.3% active;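 active = fluorescence-ratio B-score plate-corrected deviation score at least 3 library SD below zero, with starting fluorescence score within 5 deviations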;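 also: channel opened by trigger with iodide after compound preincubation; score built on the fluorescence ratio of max minus min over baseline; more negative score means more quench and so TMEM16A activation or potentiation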
# MEKK2wt confirm – raises or lowers MEK5 binding to wildtype human MEKK2, retest; shares compounds with MEKK3 PB1 HTS; bead flow cytometry, Alexa488-MEK5 binding to MEKK2 WT; actives lie on both sides; binding response (% of control), % at 10 µM; 5,900 tested, 2.4% active; in the data active = binding response below about 16% or above about 210%; inactive = in between
# MEKK2mut-MEK5 – signal of MEK5 binding to mutant human MEKK2, retest; percent response, % at 10 µM; shares compounds with MEKK3 PB1 HTS; 5,900 tested, 2% active; bead flow cytometry, Alexa488-MEK5 binding to MEKK2 mutant; in the data active = percent response mostly above about 71%, no sharp cut-off; inactive = mostly below about 38%;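 also: higher means compound restores mutant binding toward wildtype level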
# MEKK3-MEK5 inh – MEKK3-MEK5 PB1 inhibition, single concentration confirmation. shares compounds with MEKK3 PB1 HTS. bead flow cytometry, Alexa488-MEK5 binding to MEKK3; stronger effect = lower value. binding response (% of control), % at 10 µM. 5,900 tested, 1.8% active. AID 1894;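 active = binding response below 72% of control, or above a set upper limit, though filed actives all read lower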
# A number is an active result; i = inactive; nt = no result given; [ ] = remark or other dose. A selection: hits, their analogues and other compounds. The true share with any hit is near 3.4%.
SMILES,TMEM16A inh,MEKK2 WT-MEK5,MEKK2 mut-MEK5,MEKK3 PB1 HTS,NTR1 ag,ANO1 activ,MEKK2wt confirm,MEKK2mut-MEK5,MEKK3-MEK5 inh
CCC(OC(=O)c1ccco1)C(=O)NC1CCCC1 (stereo unspecified),i,i,i,i,i,i,nt,nt,nt
Cc1ccc(NC(=O)COC(=O)C2CC3CCCC(C2)C3=O)c([N+](=O)[O-])c1 (stereo unspecified),nt,nt,nt,nt,i,i,nt,nt,nt
Cc1ccc(CN2CCSc3ccc(C(=O)NC4CCN(Cc5ccccc5)CC4)cc32)cc1,i,206.0,i,i,i,i,240.0,80.0,i
CCN(C(=O)COC(=O)CCn1c(C)csc1=O)c1c(N)n(Cc2ccccc2)c(=O)[nH]c1=O,nt,nt,nt,nt,i,i,nt,nt,nt
FC(F)Sc1ccc(NC(=S)NC2CCC(NC(=S)Nc3ccc(SC(F)F)cc3)CC2)cc1 (stereo unspecified),i,145,i,i,i,i,i,i,i
CCOC(=O)C1(Cc2cccc(F)c2)CCN(Cc2nc(CC)[nH]c2C)CC1,i,nt,i,71[inhibitor],i,i,i,i,i
Cc1cccc(NC(=O)C2CCN(S(=O)(=O)c3c(C)nn(C)c3C)CC2)n1,i,i,i,i,i,i,nt,nt,nt
CCC(C)NC(=O)/C=C1\Sc2ccccc2NC1=O (stereo unspecified),i,i,i,135,i,i,i,i,i
Cc1ccc(N=c2sc(C)c(C)n2C)cc1,i,i,i,i,i,i,nt,nt,nt
N#CC1=C(N)Oc2cc(O)ccc2C1c1ccccc1 (stereo unspecified),i,i,i,i,i,i,nt,nt,nt
Cc1ccc(NC(=O)COC(=O)CC2CCCC2)cc1Cl,i,i,i,70[inhibitor],i,i,i,i,i
Cc1ccc(C)c(CN2CCC(CNC(=O)Nc3ccc(Br)cc3F)CC2)c1,i,140,i,i,i,i,i,i,i
COc1ccc(Cl)cc1NC(=O)NCCN1CCCCC1,i,i,i,i,i,i,nt,nt,nt
Cc1ccc([N+](=O)[O-])c(OCCN2CCCCCC2)c1,i,i,i,i,i,i,nt,nt,nt
Cc1ccc2c(c1)c1c(n2CC(O)Cn2c(C)nc3ccccc32)CCCC1 (stereo unspecified),i,i,27,i,i,i,i,i,i
CC(C)c1ccccc1NC(=O)COc1ccc2c(=O)c(Oc3ccc4ccccc4c3)coc2c1,i,i,i,184.0,i,nt,i,i,i
CN(C)/C(=N\S(=O)(=O)c1ccccc1)c1ccccc1,i,i,i,i,i,i,nt,nt,nt
Cn1c(Cc2ccccc2)nnc1SCC(=O)NC1CCCCC1,i,i,i,i,i,i,nt,nt,nt
Cc1nc(N)sc1-c1csc(Nc2ncccn2)n1,nt,i,i,35[inhibitor],nt,i,i,i,43
O=C(CSc1nc2ncc(Br)cc2[nH]1)c1ccc([N+](=O)[O-])cc1,i,i,i,132,i,i,i,i,i
CCOC(=O)c1c(C)n(C)c2ccc(OCC(O)CN3CCN(C)CC3)cc12 (stereo unspecified),i,i,i,i,i,i,nt,nt,nt
COc1ccc(Cl)cc1NC(=O)NCC1CCN(C(=O)OC(C)(C)C)CC1,i,i,i,128,i,i,i,i,i
C1=C(CCNc2ncnc3c2[nH]c2ccccc23)CCCC1,i,143,i,i,nt,i,i,i,i
O=C(CN(c1cccc([N+](=O)[O-])c1)S(=O)(=O)c1ccccc1)N(Cc1ccccc1)Cc1ccccc1,i,i,i,137,i,i,i,i,i
CCc1ccc(NC(=O)C/C(C)=N/NC(=O)OCc2ccc(OC)cc2)cc1,i,i,i,136,i,i,i,i,i
Cc1ccc(NC(=O)c2ccc(CN3CCN(C)CC3)cc2)cc1Nc1nccc(-c2cccnc2)n1,i,nt,nt,i,i,i,nt,nt,i

# From PubChem
